Drawing on publication PMC7826789 (International Journal of Molecular Sciences, 2021), this text covers Kinases covered for nine molecules.

The first experiment deals with MAPK15.
Consider `CCOc1ccc2c(-c3ccnc(Nc4cccc(C(F)(F)F)c4)n3)cnn2n1` [GW811761X], for which the Kinases covered entry is on record as “MAPK15”.
For `CCOc1ccc2c(-c3ccnc(Nc4cc(OC)cc(C(F)(F)F)c4)n3)cnn2n1` [GW807982X], the Kinases covered entry is given as “MAPK15”.
For `O=C(Nc1n[nH]c2cc(-c3ccsc3)ccc12)C1CC1` [SB-732932], the Kinases covered result was “MAPK15”.

Another experiment has as its system MAPK9.
For the molecule `O=C(O)/C=C/C(=O)O.OCCCNc1nccc(-c2c(-c3ccc(F)cc3)nn3cc(C(F)(F)F)ccc23)n1` [GW569293E], the Kinases covered result is recorded as “MAPK9”.
For `Nc1nccc(-c2c(-c3ccc(F)cc3)ncn2C2CCN(Cc3ccccc3)CC2)n1` [SB-219980], the Kinases covered result is “MAPK9”.
On to `Fc1ccc(-c2nn3ccccc3c2-c2ccncc2)cc1` [GW434756X], for which the Kinases covered result is “MAPK9”.

The subject of a further experiment is MEK5.
For the molecule `CCCS(=O)(=O)Nc1ccc(F)c(-n2cc(-c3cncc(OC)c3)nn2)c1F` [BI00865461], the Kinases covered result is recorded as “MEK5”.
Take `COc1cc2ncnc(Nc3ccc(F)c(Cl)c3)c2cc1O[C@H]1CC[C@H](N)CC1` [BIBW3133BS]: the Kinases covered entry is listed as “MEK5”.
Consider `COc1cc2ncnc(Nc3cccc(Cl)c3F)c2cc1O[C@H]1CC[C@H]([C@@H]2NCCNC2=O)CC1` [BI00133844], for which the Kinases covered entry is recorded as “MEK5”.
